Results published in PubChem BioAssay AID1159580 (chemical genetic matrix, 2015).
Screen size: about 5,500 compounds; about 2,000 (36%) were called active. Inconclusive results (about 18%) are left out. Rule as the data show it: active = normalized growth mostly below about 0.91 (no sharp cut-off); inconclusive = no clear call, values can overlap the other calls; inactive = mostly above about 0.92. This is one part of the list.

Test: chemical genetic growth profiling, strain panel (AID 1159580);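 also: tested at 20 µM; growth read once vehicle control cultures reached saturation at 30 °C; 1 = growth at the plate median or of vehicle wells; lower values mean less growth of the strain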
Details: growth OD

Measured: normalized growth

CCN1C[C@]2(C)CC[C@H](OC)[C@]34C2[C@H](O)[C@]2(OCO[C@@]25C[C@H](OC)[C@H]2C[C@]3(O)C5[C@H]2O)C14
inactive: S. cerevisiae deletion strains, locus YAL013W, strain DEP1, stronger effect = lower value 0.998 | S. cerevisiae deletion strains, locus YBR021W, strain FUR4, stronger effect = lower value 1.01 | S. cerevisiae deletion strains, locus YBR229C, strain ROT2, stronger effect = lower value 1.01 | S. cerevisiae deletion strains, locus YCL029C, strain bik1, stronger effect = lower value 1.01 | S. cerevisiae deletion strains, locus YDL035C, strain GPR1, stronger effect = lower value 1.03 | S. cerevisiae deletion strains, locus YDL074C, strain BRE1, stronger effect = lower value 1.04 | S. cerevisiae deletion strains, locus YDL101C, strain DUN1, stronger effect = lower value 1.01 | S. cerevisiae deletion strains, locus YDL134C, strain PPH21, stronger effect = lower value 1.01 | S. cerevisiae deletion strains, locus YDL185W, strain tfp1, stronger effect = lower value 1 | S. cerevisiae deletion strains, locus YDL192W, strain arf1, stronger effect = lower value 1.01 | S. cerevisiae deletion strains, locus YDR101C, strain arx1, stronger effect = lower value 0.995 | S. cerevisiae deletion strains, locus YDR150W, strain NUM1, stronger effect = lower value 0.988 | S. cerevisiae deletion strains, locus YDR162C, strain NBP2, stronger effect = lower value 0.992 | S. cerevisiae deletion strains, locus YDR318W, strain mcm21, stronger effect = lower value 1.01 | S. cerevisiae deletion strains, locus YDR388W, stronger effect = lower value 1.01 | S. cerevisiae deletion strains, locus YDR502C, strain sam2, stronger effect = lower value 0.998 | S. cerevisiae deletion strains, locus YEL061C, strain CIN8, stronger effect = lower value 0.994 | S. cerevisiae deletion strains, locus YER110C, stronger effect = lower value 1.01 | S. cerevisiae deletion strains, locus YER155C, strain BEM2, stronger effect = lower value 0.981 | S. cerevisiae deletion strains, locus YER167W, strain BCK2, stronger effect = lower value 1 | S. cerevisiae deletion strains, locus YGL078C, strain dbp3, stronger effect = lower value 0.998 | S. cerevisiae deletion strains, locus YGL086W, strain mad1, stronger effect = lower value 1 | S. cerevisiae deletion strains, locus YGL248W, strain PDE1, stronger effect = lower value 1 | S. cerevisiae deletion strains, locus YGR078C, strain PAC10, stronger effect = lower value 1.03 | S. cerevisiae deletion strains, locus YGR135W, strain pre9, stronger effect = lower value 1.01 | S. cerevisiae deletion strains, locus YGR229C, strain SMI1, stronger effect = lower value 0.999 | S. cerevisiae deletion strains, locus YGR252W, strain gcn5, stronger effect = lower value 1.02 | S. cerevisiae deletion strains, locus YHR030C, strain SLT2, stronger effect = lower value 0.999 | S. cerevisiae deletion strains, locus YHR079C, strain IRE1 (second series), stronger effect = lower value 1.01 | S. cerevisiae deletion strains, locus YHR094C, strain hxt1, stronger effect = lower value 1 | S. cerevisiae deletion strains, locus YHR129C, strain ARP1, stronger effect = lower value 1 | S. cerevisiae deletion strains, locus YHR200W, strain rpn10, stronger effect = lower value 1 | S. cerevisiae deletion strains, locus YIL066C, strain RNR3, stronger effect = lower value 1 | S. cerevisiae deletion strains, locus YIL073C, strain SPO22, stronger effect = lower value 1 | S. cerevisiae deletion strains, locus YIL125W, strain kgd1, stronger effect = lower value 1 | S. cerevisiae deletion strains, locus YIR030C, strain dcg1, stronger effect = lower value 1 | S. cerevisiae deletion strains, locus YJL095W, strain BCK1, stronger effect = lower value 1.04 | S. cerevisiae deletion strains, locus YJL134W, strain LCB3, stronger effect = lower value 0.999 | S. cerevisiae deletion strains, locus YJL168C, strain set2, stronger effect = lower value 1.01 | S. cerevisiae deletion strains, locus YJL187C, strain SWE1 (second series), stronger effect = lower value 1.01 | S. cerevisiae deletion strains, locus YJR043C, strain POL32, stronger effect = lower value 1.01 | S. cerevisiae deletion strains, locus YJR075W, strain HOC1, stronger effect = lower value 1 | S. cerevisiae deletion strains, locus YKL009W, strain mrt4, stronger effect = lower value 1.02 | S. cerevisiae deletion strains, locus YKL068W, stronger effect = lower value 0.991 | S. cerevisiae deletion strains, locus YKL085W, strain MDH1 (second series), stronger effect = lower value 0.999 | S. cerevisiae deletion strains, locus YKL085W, strain MDH1, stronger effect = lower value 0.999 | S. cerevisiae deletion strains, locus YKL190W, strain CNB1, stronger effect = lower value 0.967 | S. cerevisiae deletion strains, locus YKR001C, strain vps1, stronger effect = lower value 1.01 | S. cerevisiae deletion strains, locus YLR039C, strain RIC1, stronger effect = lower value 1.03 | S. cerevisiae deletion strains, locus YLR058C, strain SHM2, stronger effect = lower value 1.01 | S. cerevisiae deletion strains, locus YLR102C, strain apc9, stronger effect = lower value 1 | S. cerevisiae deletion strains, locus YLR262C, strain YPT6, stronger effect = lower value 1.03 | S. cerevisiae deletion strains, locus YLR268W, strain sec22, stronger effect = lower value 1.02 | S. cerevisiae deletion strains, locus YLR330W, strain CHS5, stronger effect = lower value 1.01 | S. cerevisiae deletion strains, locus YLR342W, strain FKS1 (second series), stronger effect = lower value 1.03 | S. cerevisiae deletion strains, locus YLR371W, strain rom2, stronger effect = lower value 1 | S. cerevisiae deletion strains, locus YLR418C, strain cdc73, stronger effect = lower value 1.04 | S. cerevisiae deletion strains, locus YML016C, strain PPZ1, stronger effect = lower value 1 | S. cerevisiae deletion strains, locus YML032C, strain rad52, stronger effect = lower value 1 | S. cerevisiae deletion strains, locus YML124C, strain tub3, stronger effect = lower value 1 | S. cerevisiae deletion strains, locus YMR078C, strain ctf18, stronger effect = lower value 1.01 | S. cerevisiae deletion strains, locus YMR223W, strain ubp8, stronger effect = lower value 0.998 | S. cerevisiae deletion strains, locus YMR263W, strain SAP30, stronger effect = lower value 0.998 | S. cerevisiae deletion strains, locus YMR307W, strain GAS1, stronger effect = lower value 1.07 | S. cerevisiae deletion strains, locus YNL067W, strain RPL9B, stronger effect = lower value 0.995 | S. cerevisiae deletion strains, locus YNL128W, strain TEP1, stronger effect = lower value 1 | S. cerevisiae deletion strains, locus YNL153C, strain GIM3, stronger effect = lower value 1 | S. cerevisiae deletion strains, locus YNL233W, strain BNI4, stronger effect = lower value 1.01 | S. cerevisiae deletion strains, locus YNL250W, strain rad50, stronger effect = lower value 0.999 | S. cerevisiae deletion strains, locus YNL271C, strain bni1, stronger effect = lower value 1.01 | S. cerevisiae deletion strains, locus YNL298W, strain CLA4, stronger effect = lower value 1 | S. cerevisiae deletion strains, locus YNL307C, strain MCK1, stronger effect = lower value 1.02 | S. cerevisiae deletion strains, locus YNL322C, strain KRE1, stronger effect = lower value 1 | S. cerevisiae deletion strains, locus YNR052C, strain pop2, stronger effect = lower value 1.01 | S. cerevisiae deletion strains, locus YOL006C, strain TOP1, stronger effect = lower value 1.02 | S. cerevisiae deletion strains, locus YOL012C, strain htz1 1.33 | S. cerevisiae deletion strains, locus YOL147C, strain pex11, stronger effect = lower value 1.01 | S. cerevisiae deletion strains, locus YOR061W, strain CKA2, stronger effect = lower value 1.01 | S. cerevisiae deletion strains, locus YOR069W, strain VPS5, stronger effect = lower value 1 | S. cerevisiae deletion strains, locus YOR136W, strain idh2, stronger effect = lower value 1.01 | S. cerevisiae deletion strains, locus YOR144C, strain elg1, stronger effect = lower value 1.01 | S. cerevisiae deletion strains, locus YOR184W, strain ser1, stronger effect = lower value 1.03 | S. cerevisiae deletion strains, locus YOR316C, strain cot1, stronger effect = lower value 1 | S. cerevisiae deletion strains, locus YPL055C, strain LGE1, stronger effect = lower value 0.987 | S. cerevisiae deletion strains, locus YPL241C, strain CIN2, stronger effect = lower value 0.998 | S. cerevisiae deletion strains, locus YPR119W, strain clb2, stronger effect = lower value 1 | S. cerevisiae deletion strains, locus YPR141C, strain kar3, stronger effect = lower value 1 | S. cerevisiae deletion strains, locus YPR163C, strain tif3, stronger effect = lower value 1.02 | S. cerevisiae deletion strains, locus YPR167C, strain met16, stronger effect = lower value 1.01 | S. cerevisiae deletion strains, strain wtn01, stronger effect = lower value 1 | S. cerevisiae strains, strain wild type, stronger effect = lower value 0.987
